In PubChem BioAssay (NCI):
This is part of a sample that, as a whole, favours compounds with a hit. Of some 83,000 tested, about 20% had one in any assay.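 Step 1: grow cells in 96-well plates. Step 2: add test compound at a single concentration. Step 3: incubate 48 h. Step 4: record percent growth.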 Active and inactive are the calls of the source. The calls were made as follows: active = growth percent below 10; inactive = the rest.

What follows are compounds tested on HL-60(TB) leukemia (assay: NCI-60 one-dose screen, 48 h (100 = growth as untreated, 0 = no growth, -100 = all killed)). Settings: 10 µM unless noted.
With `CCCCCCN1C=C/C(=C\C(=O)n2ccc3ccccc32)c2ccccc21` the growth was 24.7% (inactive). In the case of `C#CCn1cc(/C=N/Nc2nc(-c3ccc(Br)cc3)cs2)c2ccccc21`, the growth is reported as 107% (inactive). For `O=C(c1ccc(Cl)cc1)C1[C@H](c2ccc(Cl)cc2)[C@@H](c2ccccc2)NC12C(=O)Nc1ccc(Br)cc12` (stereo not given in full), the growth was 22.3% (inactive). For `O=c1c2ccccc2nc(COc2ccccc2)n1/N=C/C=C/c1ccccc1`, the growth was 107% (inactive). With `C=C(C=O)[C@@H]1CC[C@]2(C(=O)O)CC[C@]3(C)C(CC[C@@H]4[C@@](C)(CCC#N)[C@H](C(=C)C=O)CC[C@]43C)[C@@H]12` (stereo not given in full) the growth was 2.63% (active). For `NC(=O)c1c(NC(=O)c2ccc(C3CCCCC3)cc2)sc2c1CCC(=O)C2`, the growth was 7.79% (active). With `IP(CCCCCCCCCCSc1n(Cc2ccc3ccccc3c2)c(-c2ccccc2)c(-c2ccccc2)[n+]1Cc1ccc2ccccc2c1)(c1ccccc1)(c1ccccc1)c1ccccc1` the growth was -62.5% (active). For `COc1ccc(NC(=O)CCCCCCNC(=O)C(O)(O)C(F)(F)F)cc1`, the growth was 11.3% (inactive). `Clc1ccc(CSc2nnc(-c3ccc(Cl)cc3)n2-c2ccccc2)cc1` was tested, and the growth was 90.9% (inactive). `C#C[C@]1(O)CC[C@H]2[C@@H]3CC=C4c5sc(N(C)c6ccccc6)nc5CC[C@]4(C)[C@H]3CC[C@@]21C` was tested, and the growth was 61.8% (inactive). For `NC(=S)N/N=C(/C=C/c1cn(-c2ccccc2)nc1-c1ccc(Cl)cc1)c1cc2ccccc2oc1=O`, the growth was 43.9% (inactive). For `CC(C)(C)Nc1nc2c(OCCc3ccccc3)cccn2c1-c1cccc(F)c1`, the growth was -30.2% (active). For `O=C1NC(=O)c2c1c1c3ccccc3ccc1c1[nH]c3ccccc3c21`, the growth was 16.8% (inactive). `COc1cccc2c1CN(C(=O)c1ccc(O)c(C(=O)N3Cc4ccc(OCCC[P+](c5ccccc5)(c5ccccc5)c5ccccc5)cc4C3)c1)C2` was tested, and the growth was 41.3% (inactive). In the case of `COc1cc(C(=O)c2cc(C(C)=O)c3c4ccccc4ccn23)cc(OC)c1OC`, the growth is reported as 32.9% (inactive). With `CCOC(=O)c1c(NC(=O)c2ccccc2C(F)(F)F)sc2c1CCC(=O)C2` the growth was 33.4% (inactive). `COc1ccc(/C=C2\SC(=Nc3cc(C)[nH]n3)NC2=O)cc1` was tested, and the growth was 87.1% (inactive). `COc1ccc(Cn2cc3c(c2-c2cc(OC)c(OC)c(OC)c2)CCCc2cnoc2-3)cc1N` was tested, and the growth was -9.82% (active). `CN1CCN(c2ccc(Nc3nc(NCCNC(=O)c4ccc(F)cc4)c4sccc4n3)cc2)CC1` was tested, and the growth was 34.3% (inactive). For `Oc1ccc(-c2nnc(SCc3ccc(O)c4ncccc34)n2-c2ccccc2)cc1`, the growth was 1.26% (active). For `COc1ccc(/C=N/NC(=O)c2cn(C3CC3)c3c(OC)c(N4CC5CCCNC5C4)c(F)cc3c2=O)cc1` (stereo not given), the growth was 80.6% (inactive). `COc1ccc2[nH]cc(-c3cc(N)n4nc(-c5c[nH]c6ccc(OC)cc56)cc4n3)c2c1` was tested, and the growth was -46.1% (active). For `NC1CC2(CCN(c3cnc(C(=O)Nc4cc(F)cc5cccnc45)cn3)CC2)C1`, the growth was 50.6% (inactive). With `Nc1cc(-c2c[nH]c3ccc(F)cc23)nc2cc(-c3c[nH]c4ccc(F)cc34)nn12` the growth was -37.6% (active). `O=C1C(N2CCN(c3ccccc3)CC2)=C(Cl)C(=O)c2ncccc21` was tested, and the growth was 4.34% (active). In the case of `COC(=O)c1cccc(NC2=CC(=O)C(C)=C(C)C2=O)c1`, the growth is reported as 42% (inactive). `C#C[C@]1(O)CC[C@H]2[C@@H]3CC=C4c5sc(Nc6cccc(F)c6)nc5CC[C@]4(C)[C@H]3CC[C@@]21C` was tested, and the growth was -13.1% (active). For `O=C(NNc1nc2cc(F)c(F)cc2n2cccc12)c1cccnn1`, the growth was -2.31% (active). In the case of `O=C1Nc2cc(OC(F)(F)F)ccc2Oc2ccc(-c3ccnc(N4CC[C@H](O)C4)c3)cc21`, the growth is reported as -23.6% (active). In the case of `C#Cc1nc(/C=C/C(=O)NO)cs1`, the growth is reported as -58.7% (active). In the case of `C=C1C(=O)O[C@@H]2C[C@@H](C)CCC(=O)[C@](C)(OC(C)=O)C[C@H](OC(=O)/C(C)=C\C)[C@@H]12`, the growth is reported as 26.4% (inactive). With `Cc1ccc(N2CCN(C3=C(Cl)C(=O)c4ncccc4C3=O)CC2)cc1` the growth was 3.39% (active). In the case of `CCOC(=O)c1c(NC(=O)c2cccc(C(F)(F)F)c2)sc2c3c(ccc12)OCN(C)C3`, the growth is reported as -56.3% (active). With `Oc1ccc(CSc2nnc(-c3ccc(Cl)cc3)n2-c2ccccc2)c2cccnc12` the growth was 23.6% (inactive). In the case of `C=C1CC[C@@H]2[C@](C)(CO)[C@H](O)CC[C@@]2(C)[C@@H]1C/C(O)=C1\CCOC1=O`, the growth is reported as 95.3% (inactive). With `CCc1ccc(SC2c3ccc(N(CC)CC)cc3Oc3nc(N)c(C#N)c(N)c32)cc1` (stereo not given) the growth was -12.5% (active). For `CCn1c(SCC(=O)Nc2cccc(C(=O)/C=C/c3ccccc3Cl)c2)nc2ccccc2c1=O`, the growth was 107% (inactive). In the case of `COc1cc(OC)c(/C=C/S(=O)(=O)Cc2ccc(OC)c(NC(=O)CCC(=O)NO)c2)c(OC)c1`, the growth is reported as -10.8% (active). `NC(N)=Nc1ccc(Oc2cccc(Nc3ccc(Cl)c(C(F)(F)F)c3)c2)cn1` was tested, and the growth was -68% (active). For `COc1ccc(N2CCN(C3=C(Cl)C(=O)C(C)=C(C)C3=O)CC2)cc1`, the growth was 80.3% (inactive).
